Screens as filed in PubChem.
Hits are enriched below; roughly 4.2% of the tested compounds scored in any of these assays.
MCF10A rerep: DNA re-replication induction in MCF 10a cells. AID 624296. hit rate 2.9% among 350,000. Potency, µM (top dose mostly 46.1 µM), without a hit: at the highest dose activity, positive = re-replication, usual class: activators. MCF 10A DNA re-replication, Hoechst nuclear intensity, 48 h; note: % of control where 0% means no effect; nearly all actives have a fitted effect of over 50% in size
AT treatment: potential ataxia-telangiectasia treatment | F2112 A-T fibroblasts, KAP-1 phosphorylation AlphaLISA; neocarzinostatin DNA damage 30 min before lysis | Potency, µM (doses to about 57.5 µM), inactives show top-dose activation, most hits filed as activators | hit rate 0.19% among 320,000; note: % of control where 0% means no effect; nearly all actives have a fitted effect of over 45% in size
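ATM-like activity read as KAP-1 phosphorylation via AlphaLISA donor/acceptor antibody pairs after lysis and 6 hr at 25C. Cells were ATM-null patient fibroblasts (F2112, hTERT), dosed 60 min, then exposed to the DSB inducer NCS for 30 min.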
SW480 rereplic: DNA re-replication induction in SW480 cells; SW480 DNA re-replication, Hoechst DNA content imaging, 48 h; Potency, µM (titrated, usually from 46.1 µM), without a hit: at the top dose re-replication activation, actives largely listed as activators; hit rate 1.8% among 340,000; AID 624297; note: % of control where 0% means no effect; nearly all actives have a fitted effect of over 55% in size
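DNA re-replication was detected as more nuclei of elevated Hoechst intensity after 48 hr exposure to compound (23 nL pinned per well of 250 cells).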
a7 integrin act: activators of alpha7 integrin expression for muscular dystrophy. alpha7betagal myoblasts, beta-gal FDG fluorescence, 48 h. Potency, µM (highest dose often 38.3 µM), inactives show at the top dose activation, usual class: activators. hit rate 0.064% among 350,000;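 note: 100% = response of the positive control SU9516; nearly all actives have a fitted effect of over 60% in size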
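Alpha7betagal+/- myoblasts (passage 13) were plated 16-24 hr, then exposed to compounds (1:260 dilution of DMSO stock) for 48 hours at 37C. After MPER lysis, β-galactosidase reporter activity was read as FDG fluorescence (ex 480/em 540) after 30 minutes.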
Mito fusion yeast: blocks mitochondrial division or promotes mitochondrial fusion. S. cerevisiae fusion-defective mutant growth rescue, CellTiterGlo 48 h. Potency, µM (highest dose often 46.1 µM), for the others: at the top dose growth rescue (activation), hits mostly activators. hit rate 0.23% among 320,000; note: % of control where 0% means no effect; nearly all actives have a fitted effect of over 45% in size
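Yeast fusion mutant, YPEG (non-fermentable carbon), compound, 48 h at 37C non-permissive; CellTiterGlo added, 10 min RT, luminescence read. Rescued growth = division inhibition.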
The depositor's hits bear a star; ? = inconclusive; . = no result shown; [ ] = dose if it differs, or a comment. Calls come from the whole dose curve; as a rule, active = well fitted activation curve with a large enough effect; inconclusive = small, poorly fitted or top-dose-only effect; inactive = no such curve, though single readings can be large or run the other way. Potency is the fitted concentration of half-maximal effect.

SMILES	MCF10A rerep	AT treatment	SW480 rereplic	a7 integrin act	Mito fusion yeast
N#C/C(=C(/O)CSc1nnc(Cc2cccs2)n1C1CCCCC1)c1nc2ccccc2[nH]1	?	-23%	18µM*	?	?
COc1ccc([C@H]2CC(=O)C=C(c3cc(F)ccc3F)C2)cc1OC	6%	2%	-4%	-30%	?
COC1C(CO)OC(n2c3c(Cl)cccc3c3c4c(c5c6cccc(Cl)c6[nH]c5c32)C(=O)NC4=O)C(O)C1O (stereo not drawn)	-5%	.	1.6µM*	-41%	.
CC1NC(=O)c2cc3ccccc3cc2-n2c1nc1cc(Cl)ccc1c2=O (stereo not drawn)	.	.	.	5%	.
CCCCOC(=O)c1ccc(NC(=O)c2c(OC)cccc2OC)cc1	15%	1%	-4%	18%	4%
CCCCCCCCC[n+]1cccc2c3ccccc3ccc21	?	-5%	?	0%	-25%
O=C(/C=C/c1ccc2c(c1)OCO2)c1ccc(O)cc1O	?	.	?	-37%	.
CCCCN(C)S(=O)(=O)c1ccc(C(=O)N=c2sc3cc(NC(C)=O)ccc3n2C)cc1	-2%	5%	-4%	13%	0%
Cc1ccc(O)c(NC(=O)c2noc3c2CCc2ccccc2-3)c1	?	1%	15µM*	0%	2%
CCOc1ccccc1NC(=O)CSC1=C(C#N)C(c2ccco2)C(C(=O)Nc2nc3ccccc3s2)=C(C)N1 (stereo not drawn)	?	3%	3.7µM*	11%	-6%
CCC(=O)N1CCc2cc(Br)cc(S(=O)(=O)CCC(=O)N(C)c3cccc(C)c3)c21	.	11%	.	.	-1%
Cc1c(C(=O)C(=O)N2c3ccccc3CC2C)c2ccccc2n1C (stereo not drawn)	?	3%	?	-17%	-9%
Cc1[nH]c(=O)[nH]c(=O)c1C=CC(=O)NC(CO)CS(=O)Cc1ccccc1 (stereo not drawn)	.	.	.	14%	.
CC(=O)c1ccc(-n2c(=O)[nH]c(=O)c3c(N)c(C(=O)c4ccc(Cl)cc4)sc32)cc1	?	3%	18µM*	-8%	10%
Cc1ccc(OCCC(=O)OCC(=O)N2CCN(S(=O)(=O)c3ccc(Cl)cc3)CC2)cc1	4%	5%	18µM*	-26%	19%
CCc1c(C)sc(NC(=O)c2cccs2)c1C(=O)OC(C)C	10µM*	8%	9%	-24%	3%
COc1ccc(CN2C(=O)C(CC(=O)NCC3CCCCC3)CC(C(=O)N(C)C)=C2C)cc1 (stereo not drawn)	.	.	.	-12%	.
COc1ccc(C(=O)Nc2ccc(-c3ccc(NC(=O)c4ccc(OC)cc4)c(OC)c3)cc2OC)cc1	2.3µM*	1%	-124%	0%	1%
Cc1ccc(Cl)cc1N1CCN(S(=O)(=O)c2c(C)noc2C)CC1	21%	-3%	-9%	14%	18µM*
CO[C@@H]1[C@@H](OC2OC(C)C(OC3CC(C)(O)C(OC(=O)CC(C)C)C(C)O3)C(N(C)C)C2O)[C@@H](CC=O)C[C@@H](C)C(=O)/C=C\C2O[C@H]2C[C@@H](C)OC(=O)C[C@H]1OC(C)=O (stereo partly drawn)	30µM*	.	19µM*	.	.
COc1ccc(S(=O)(=O)N2CCOCC2)cc1Cl	7%	-2%	2%	-1%	3%
CC1CCN(C(=O)c2ccc(-c3ccccc3Cl)o2)CC1	?	5%	-557%	40%	16µM*
COC(=O)c1cc(NC(=O)c2cc(-c3ccc(C(F)(F)F)cc3)oc2C(F)(F)F)ccc1N1CCOCC1	22%	-4%	5.8µM*	-8%	-5%
c1ccc(C2=NN(c3ccccc3)C(c3ccco3)C2)cc1 (stereo not drawn)	?	16µM*	?	-26%	6%
O=C(Nc1cccc(S(=O)(=O)N2CCCCC2)c1)Nc1ccc(Cl)cc1Cl	7.3µM*	9%	?	-65%	-13%
CC(C)[C@H](NC(=O)c1cccc(S(=O)(=O)N2CCOCC2)c1)C(=O)OCC(=O)Nc1cccc(Br)c1	?	.	2%	-6%	.
NC(=O)n1c(O)c(C(=O)c2cccs2)c2cc(Cl)ccc21	?	.	2%	.	.
COc1ccccc1-c1cc(C(F)(F)F)c(C#N)c(=O)[nH]1	?	7%	20%	-5%	0%
O=C(OCn1ncc(Cl)c(Cl)c1=O)c1ccccc1Cl	5.8µM*	5%	7.3µM*	-68%	-18%
Nc1c(C(=O)Nc2ccccc2)sc2nc3c(c(-c4ccco4)c12)CCC3	?	-6%	2%	-53%	0%
